Rows were chosen to be rich in hits. Some 4.1% of all compounds tested hit in one or more screens of this group.
ALR H2O2 inh = inhibitors of human sulfhydryl oxidase ALR. inhibition, % (no concentration beside the values). P55789. actives 3.8% (n = 290,000). purified ALR, DTT oxidation, H2O2 HRP-luminol luminescence;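 active = mean replicate inhibition above about 79%, with every replicate also reaching it, limit read from the data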
Target sequence (P55789 whole entry, looked up): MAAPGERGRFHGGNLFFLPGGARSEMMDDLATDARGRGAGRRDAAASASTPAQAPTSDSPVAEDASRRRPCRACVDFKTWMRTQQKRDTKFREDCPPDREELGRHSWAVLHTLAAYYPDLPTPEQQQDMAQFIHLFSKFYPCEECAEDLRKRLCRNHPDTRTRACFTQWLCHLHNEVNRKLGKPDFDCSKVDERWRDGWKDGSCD
PolyA inhibitor = inhibitors of polyadenylation in S. cerevisiae; activity score, % at 12 µM; actives 0.02% (n = 300,000); S. cerevisiae SKY197-pL101 polyadenylation reporter, beta-gal luminescence; efflux-impaired pdr1/pdr3 knockout yeast; score 100 = 6 SD above DMSO;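 active = lowest replicate activity score at least 50, where 100 means six control SD above control mean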;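 also: yeast exposed to compound for 9 h at 30 °C; higher score means more reporter readthrough which indicates perturbed polyadenylation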
IDE cell activ = boosts human insulin-degrading enzyme activity in HEK cells; FAbeta-B cleavage, fluorescence polarization; 0% vehicle, 100% cell-free pure enzyme wells; activation, % at 5.96 µM; actives 0.073% (n = 340,000); AID 493087;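 active = activation above the mean of all tested compounds plus 3 SD, set per screening campaign, cut at about 17% in these data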
CaV13 ICDI inh = Primary screen for inhibitors of IQ motif and Ca2+-dependent inactivation inhibitor domain binding in CACNA1D, Förster resonance energy transfer in living cells, … | HEK cells, CFP/YFP FRET ICDI-IQ, plate reader, 10 min; percent FRET-ratio fall versus neutral wells | inhibition, % at 12.3 µM | actives 0.098% (n = 340,000) | AID 743397;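 active = mean replicate inhibition of at least 30% and at least 1% of replicates passing that level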
IDE cell inh = inhibits human insulin-degrading enzyme in HEK cells; P14735; FAbetaB cleavage, fluorescence polarization; inhibition, % at 5.59 µM; actives 0.41% (n = 320,000);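 active = percent inhibition above the average of all tested compounds plus 3 SD, set per screening campaign, cut at about 16% in these data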;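 also: IDE supplied by intact live HEK cells; FP after avidin binding of uncleaved biotin substrate so inhibition keeps polarization high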
M18AAP inhibitor = PfM18AAP enzyme inhibition. recombinant PfM18AAP, H-Glu-NHMec fluorogenic cleavage. inhibition, % at 7.35 µM. AID 1822. actives 1.2% (n = 290,000);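 active = inhibition above the campaign mean inhibition over all tested compounds plus 3 SD, cut at about 28% in these data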
A number is an active result; 0 = inactive; ? = inconclusive; - = no result shown.

SMILES | ALR H2O2 inh | PolyA inhibitor | IDE cell activ | CaV13 ICDI inh | IDE cell inh | M18AAP inhibitor
CC(Nc1ccccc1)c1cc(Cl)ccc1O (centres undefined) | 99 | - | 0 | 0 | 0 | 0
COC(=O)c1cc(NC(=O)CC2NC3CCCCC3NC2=O)cc(C(=O)OC)c1 (centres undefined) | 0 | 0 | 0 | 0 | 0 | 0
O=C(Nc1ccc(F)cc1)c1ccc(C(=O)N2CCOCC2)cc1 | 99.2 | 0 | 0 | 0 | 0 | -
O=c1ccsc2ccccc12 | - | - | - | 0 | - | -
O=C(CNC(=O)c1nn(Cc2ccccc2)c(=O)c2ccccc12)Nc1ccc(F)c(F)c1F | - | - | 0 | 0 | 0 | -
Cc1ccc(C)c(NC(=O)CSc2nc3ccc(N4C(=O)c5ccccc5C4=O)cc3s2)c1 | 86 | 0 | 0 | 0 | 0 | 0
COc1ccc(C=Nc2ccc3[nH]ncc3c2)c(O)c1 | 90.0 | 0 | 0 | 0 | 0 | 0
COc1ccc(N2CCN(C(=O)CN(Cc3ccccc3)S(C)(=O)=O)CC2)cc1 | 86.2 | 0 | 0 | 0 | 0 | 0
CN1C(=O)C(N=Nc2ccccc2C(=O)O)N(C)C1=S (centres undefined) | 98.0 | 0 | 0 | 0 | 20.9 | 0
CN1CCN(NC(=O)CN2C(=O)/C(=C/c3ccccc3Cl)SC2=S)CC1 | 99 | 0 | 0 | 0 | 0 | 0
Cc1c(C(=O)NCc2cccnc2)sc2nc(-c3ccccc3)cn12 | 90 | 0 | 0 | 0 | 0 | 0
Cc1sc(N)c(C(=O)c2ccccc2)c1C | 0 | 0 | - | 0 | 0 | 32
CC(C)NS(=O)(=O)c1ccc2c3c(cccc13)CC2 | 0 | 0 | 0 | 0 | 0 | 0
Cc1nn(Cc2c(F)c(F)c(F)c(F)c2F)c(C)c1NC(=O)c1cccc(COc2ccccc2Cl)c1 | 0 | 0 | 0 | 0 | 0 | 0
Oc1ccc(/C=N/Nc2ccnc3cc(Cl)ccc23)cc1O | 0 | 0 | 0 | 0 | 0 | 29
CCOC(=O)Cc1csc(NC(=O)CSc2nc(=O)[nH]c3c2CCC3)n1 | 0 | 0 | 0 | 0 | 0 | -
CC(C)NC(=O)C1(C)CSCC(=O)N1Cc1cccc(C(F)(F)F)c1 (centres undefined) | - | - | - | 0 | - | -
CC(C)Oc1ccc(C2C(C#N)=C(N)Oc3c2oc(CO)cc3=O)cc1 (centres undefined) | 0 | 0 | 0 | 0 | 0 | 0
COc1ccc(-c2nn(CCC(=O)O)cc2/C=N/NC(N)=S)cc1 | - | 0 | 0 | 0 | 0 | 0
COc1ccccc1CNC(=O)N/C=C/c1ccc(Cl)cc1 | - | 0 | 0 | 0 | 0 | 0
CCc1ccc(-c2nc(CCl)cs2)cc1 | 0 | 0 | 0 | 0 | 0 | 0
O=C(NC(CC1=CCCCC1)c1ccccc1)C(F)(F)F (centres undefined) | - | - | - | 0 | - | -
COc1cc(C(C)=O)ccc1OCC(O)CN1CCN(c2c(C)cccc2C)CC1 (centres undefined) | 0 | 0 | 0 | 0 | 0 | 0
COc1ccc(CCNC(=O)CSc2ccc3ccccc3c2)cc1OC | 99 | 0 | 0 | 0 | 0 | 0
COc1ccc(NC(=O)CSc2nnc(CNC(=O)COc3ccc(Cl)cc3)o2)cc1 | 0 | 0 | 0 | 0 | 0 | 0
SMILES | ALR H2O2 inh | PolyA inhibitor | IDE cell activ | CaV13 ICDI inh | IDE cell inh | M18AAP inhibitor
Cc1ccc(SCC(=O)Nc2ccc(F)cc2[N+](=O)[O-])cc1C | 96.3 | 0 | 0 | 0 | 0 | 0
Cc1ccc(S(=O)(=O)/N=C2/C=C(Sc3ncn[nH]3)C(=O)c3ccccc32)c(C)c1 | 0 | - | - | - | 0 | 37.7
C/C(=N\Nc1ccc(F)cc1)c1ccc(N2CCOCC2)c(F)c1 | 0 | 0 | 0 | 0 | 0 | 0
O=C(c1ccc(=O)n(Cc2ccc(Cl)c(Cl)c2)c1)N1CCOCC1 | 0 | 0 | 0 | 0 | 0 | 0
Cc1ccc(C(=O)NC(=S)NNC(=O)c2ccc([N+](=O)[O-])cc2)cc1 | 99 | 0 | 0 | 0 | 0 | 0
Cc1ccc(S(=O)(=O)/N=C2\C=C(Nc3ccc(O)cc3)C(=O)c3ccccc32)cc1 | 0 | - | 0 | - | 0 | -
O=C1c2ccccc2C(=O)C2OC12 (centres undefined) | 0 | 0 | - | - | 0 | 28.8
CCCOc1ccc(F)cc1-c1cc(C(=O)NCCOC)[nH]n1 | - | - | - | 0 | - | -
CC(=O)Nc1ccc(SCC(=O)NC(=O)c2ccccc2Br)cc1 | 98.4 | - | 0 | 0 | 0 | -
CCOC(=O)C1=C(SCC(=O)Nc2ccccc2)NC(=O)C(C#N)C12CCCCC2 (centres undefined) | 89 | 0 | 0 | 0 | 0 | 0
O=C(CCc1ccccc1)Nc1ccc(S(=O)(=O)N2CCOCC2)cc1 | 0 | 0 | 0 | 0 | 0 | 0
CN(C)c1ccc(/C=N/NC(=O)c2ccn(C)n2)cc1 | 94.3 | 0 | 0 | 0 | 0 | 0
CC(=O)Nc1ccc(NCc2cccs2)cc1 | 95 | 0 | 0 | 0 | 0 | 0
O=C1C=CC(=C(c2ccc(O)cc2)c2ccc(O)cc2)C=C1 | 99 | - | 0 | 0 | 0 | -
Cc1cccn2c(=O)c3cc(C(=O)NC4CCCC4)c(=N)n(CC4CCCO4)c3nc12 (centres undefined) | 0 | 0 | 0 | 0 | 0 | 0
CC(C)(C)NC(=O)C(Cc1ccccc1)NS(=O)(=O)c1ccc2c(c1)CCC(=O)N2 (centres undefined) | 98.4 | 0 | 0 | 0 | 0 | 0
COc1ccc(NC(=O)CS(=O)CC(=O)Nc2cc(Cl)ccc2OC)cc1 (centres undefined) | 0 | 0 | 0 | 0 | 0 | 0
COc1ccc(NC(=O)CNC(=O)N2CC(=O)Nc3ccccc32)cc1OC | 0 | ? | 0 | 0 | 0 | 0
CCOc1ccc2c(c1)n(CO)c(=S)n2CO | 99.8 | - | 0 | 0 | 0 | 0
CCOc1cnn(-c2ccccc2)c(=O)c1Cl | 96.5 | 0 | 0 | 0 | 0 | 0
COc1ccccc1/C=C/C=N/n1c(-c2n[nH]c3c2CCC3)n[nH]c1=S | 0 | 0 | - | 0 | 0 | 0
COc1ccc(C(=O)N/N=C/c2sc(N3CCOCC3)nc2-c2ccccc2)cc1OC | 0 | 0 | 0 | 0 | 0 | 0
CCN(CC)c1ccc(/C=N/N2C(C)CCCC2C)c(O)c1 (centres undefined) | 98 | 0 | 0 | 0 | 0 | 0
COC(=O)c1sc2nc(-c3ccco3)ccc2c1N | 98.0 | 0 | 0 | 0 | 0 | 0
Clc1nc2c(ccc3ccccc32)[nH]1 | - | 0 | - | 0 | 0 | 0
SMILES | ALR H2O2 inh | PolyA inhibitor | IDE cell activ | CaV13 ICDI inh | IDE cell inh | M18AAP inhibitor
CCn1c(Sc2ccc(N)cc2Cl)nc2ccccc21 | - | 0 | 0 | 0 | 0 | 0
CN(C)c1ccc(C(=O)N2CCCC2)cc1 | 98 | 0 | 0 | 0 | 0 | 0
COc1ccc(-c2nc(CS(=O)CC(=O)NC3CCCc4ccccc43)c(C)o2)cc1OC (centres undefined) | 99 | 0 | 0 | 0 | 0 | 0
COc1ccc(N2CCN(C(=O)CCc3ccccc3)CC2)cc1 | 97.1 | 0 | 0 | 0 | 0 | 0
CCOc1ccc(-c2cc(N3C(=O)Nc4ccccc4N3O)n[nH]2)cc1 | 97.7 | 0 | 0 | 0 | 0 | 0
Nc1ccc2nc(-c3cccc(-c4nc5ccc(N)cc5[nH]4)n3)[nH]c2c1 | 98.8 | 0 | 0 | 0 | 0 | 0

Assay outcomes: PubChem, several laboratories
